# In article PMC7862700, “An all-to-all approach to the identification of sequence-specific readers for epigenetic DNA modifications on cytosine”:
# Columns and labels:
# Experiment in all cases: DAPPL (digital affinity profiling via proximity ligation, sequencing); 10 mM Tris-HCl pH 7.5, 50 mM NaCl, 1 mM DTT, 4% glycerol, room temperature, 30 min; GST-TFs on glutathione beads, 16-mer random dsDNA library, 0.1% formaldehyde crosslink after washing; high values mean tight binding
# FLI1 = target: T1, FLI1 (Homo sapiens, UniProt Q01543 1-452); conditions: protein: recombinant; tags: N-terminal GST; dsDNA, one strand shown
# T1 sequence: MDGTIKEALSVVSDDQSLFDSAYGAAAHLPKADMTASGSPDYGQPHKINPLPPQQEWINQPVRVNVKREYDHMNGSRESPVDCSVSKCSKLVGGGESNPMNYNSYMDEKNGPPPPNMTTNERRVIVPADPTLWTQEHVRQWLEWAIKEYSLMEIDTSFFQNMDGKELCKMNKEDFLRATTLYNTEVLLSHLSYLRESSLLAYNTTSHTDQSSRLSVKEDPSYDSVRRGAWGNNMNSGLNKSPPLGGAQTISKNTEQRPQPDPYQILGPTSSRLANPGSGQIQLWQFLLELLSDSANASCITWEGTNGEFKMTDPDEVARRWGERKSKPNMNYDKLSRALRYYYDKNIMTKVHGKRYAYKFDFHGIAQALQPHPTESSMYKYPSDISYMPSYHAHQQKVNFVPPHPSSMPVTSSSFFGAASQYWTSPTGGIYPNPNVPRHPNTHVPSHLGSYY
# How it was run: (§1)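 GST fusions of human transcription factors were expressed in yeast and captured with glutathione beads. Once given DNA barcodes and pooled alongside a tag-only sample, they were incubated for 30 min at room temperature with 200 nmole of a random double-stranded 16-mer DNA library in Tris/NaCl/DTT/glycerol buffer, then washed, crosslinked (0.1% formaldehyde), proximity-ligated, PCR-amplified and sequenced on an Illumina NextSeq500. The binding signal of each hexamer is its read frequency for a factor divided by its frequency for the tag-only sample.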
# ELK1 = target: T2, ELK1 (Homo sapiens, UniProt P19419 1-428); conditions: protein: recombinant; tags: N-terminal GST; dsDNA, one strand shown
# T2 sequence: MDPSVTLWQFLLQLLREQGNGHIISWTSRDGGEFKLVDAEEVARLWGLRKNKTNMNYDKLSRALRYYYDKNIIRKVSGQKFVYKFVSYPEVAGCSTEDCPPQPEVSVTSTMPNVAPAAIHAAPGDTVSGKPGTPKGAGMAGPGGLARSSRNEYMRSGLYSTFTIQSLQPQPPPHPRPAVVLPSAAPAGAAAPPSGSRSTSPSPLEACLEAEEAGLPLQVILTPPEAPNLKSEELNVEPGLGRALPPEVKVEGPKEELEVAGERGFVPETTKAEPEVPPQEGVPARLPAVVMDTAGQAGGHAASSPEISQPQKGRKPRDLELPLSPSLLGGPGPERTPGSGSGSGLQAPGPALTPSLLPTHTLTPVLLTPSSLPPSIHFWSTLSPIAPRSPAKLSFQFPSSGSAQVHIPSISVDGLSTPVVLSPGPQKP
# How it was run: as §1
# GABPA = target: T3, GABPA (Homo sapiens, UniProt Q06546 1-454); conditions: protein: recombinant; tags: N-terminal GST; dsDNA, one strand shown
# T3 sequence: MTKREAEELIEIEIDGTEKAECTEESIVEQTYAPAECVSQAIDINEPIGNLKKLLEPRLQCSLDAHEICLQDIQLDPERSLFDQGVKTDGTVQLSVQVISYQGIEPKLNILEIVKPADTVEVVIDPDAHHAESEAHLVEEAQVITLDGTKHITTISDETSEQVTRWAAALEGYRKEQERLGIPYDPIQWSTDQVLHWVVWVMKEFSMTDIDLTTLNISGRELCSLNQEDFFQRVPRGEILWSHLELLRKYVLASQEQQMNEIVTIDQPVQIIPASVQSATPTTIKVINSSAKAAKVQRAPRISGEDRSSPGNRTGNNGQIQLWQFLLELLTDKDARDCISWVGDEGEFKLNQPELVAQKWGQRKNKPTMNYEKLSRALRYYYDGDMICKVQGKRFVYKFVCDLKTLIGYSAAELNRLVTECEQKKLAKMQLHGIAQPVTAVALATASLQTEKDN
# How it was run: as §1
# ERG = target: T4, ERG (Homo sapiens, UniProt P11308 1-479); conditions: protein: recombinant; tags: N-terminal GST; dsDNA, one strand shown
# T4 sequence: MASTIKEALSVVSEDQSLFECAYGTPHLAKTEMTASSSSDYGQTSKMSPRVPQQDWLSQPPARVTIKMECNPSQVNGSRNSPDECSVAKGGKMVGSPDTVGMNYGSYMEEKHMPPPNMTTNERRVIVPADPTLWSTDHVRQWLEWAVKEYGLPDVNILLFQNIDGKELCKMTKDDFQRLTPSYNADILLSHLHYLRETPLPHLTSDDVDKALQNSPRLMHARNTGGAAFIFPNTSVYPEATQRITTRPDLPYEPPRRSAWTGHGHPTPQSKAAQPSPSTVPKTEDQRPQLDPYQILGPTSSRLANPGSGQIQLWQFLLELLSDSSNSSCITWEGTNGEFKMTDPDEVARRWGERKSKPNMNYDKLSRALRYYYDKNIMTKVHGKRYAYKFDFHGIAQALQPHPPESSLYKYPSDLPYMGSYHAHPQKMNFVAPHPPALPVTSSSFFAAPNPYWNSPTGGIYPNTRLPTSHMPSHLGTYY
# How it was run: as §1
# ELF1 = ELF1 (Homo sapiens, UniProt P32519 1-619); conditions: protein: recombinant; tags: N-terminal GST; dsDNA, one strand shown
# How it was run: as §1
# EHF = target: T5, EHF (Homo sapiens, UniProt Q9NZC4 1-300); conditions: protein: recombinant; tags: N-terminal GST; dsDNA, one strand shown
# T5 sequence: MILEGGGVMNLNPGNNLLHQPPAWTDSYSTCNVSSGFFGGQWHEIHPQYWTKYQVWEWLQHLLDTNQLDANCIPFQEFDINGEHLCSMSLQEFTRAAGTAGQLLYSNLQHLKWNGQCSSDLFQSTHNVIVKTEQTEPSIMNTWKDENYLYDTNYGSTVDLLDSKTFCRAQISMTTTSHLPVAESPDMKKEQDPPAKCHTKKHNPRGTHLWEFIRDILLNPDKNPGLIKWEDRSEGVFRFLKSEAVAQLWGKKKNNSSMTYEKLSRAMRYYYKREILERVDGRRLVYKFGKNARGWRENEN
# How it was run: as §1
# SPI1 = SPI1 (Homo sapiens, UniProt P17947 1-270); conditions: protein: recombinant; tags: N-terminal GST; dsDNA, one strand shown
# How it was run: as §1
# SPIB = SPIB (Homo sapiens, UniProt Q01892 1-262); conditions: protein: recombinant; tags: N-terminal GST; dsDNA, one strand shown
# How it was run: as §1
# ELK3 = target: T6, ELK3 (Homo sapiens, UniProt P41970 1-407); conditions: protein: recombinant; tags: N-terminal GST; dsDNA, one strand shown
# T6 sequence: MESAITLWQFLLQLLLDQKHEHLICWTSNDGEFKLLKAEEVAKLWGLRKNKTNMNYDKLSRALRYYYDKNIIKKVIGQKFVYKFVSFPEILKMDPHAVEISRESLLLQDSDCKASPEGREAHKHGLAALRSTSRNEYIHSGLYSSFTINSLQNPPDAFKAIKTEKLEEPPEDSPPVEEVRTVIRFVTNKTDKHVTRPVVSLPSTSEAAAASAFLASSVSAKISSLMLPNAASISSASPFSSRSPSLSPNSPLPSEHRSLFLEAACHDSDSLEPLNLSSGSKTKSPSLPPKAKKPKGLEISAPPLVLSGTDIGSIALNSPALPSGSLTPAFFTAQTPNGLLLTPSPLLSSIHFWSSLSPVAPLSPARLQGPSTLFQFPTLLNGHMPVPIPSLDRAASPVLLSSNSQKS
# How it was run: as §1
# FEV = target: T7, FEV (Homo sapiens, UniProt Q99581 1-238); conditions: protein: recombinant; tags: N-terminal GST; dsDNA, one strand shown
# T7 sequence: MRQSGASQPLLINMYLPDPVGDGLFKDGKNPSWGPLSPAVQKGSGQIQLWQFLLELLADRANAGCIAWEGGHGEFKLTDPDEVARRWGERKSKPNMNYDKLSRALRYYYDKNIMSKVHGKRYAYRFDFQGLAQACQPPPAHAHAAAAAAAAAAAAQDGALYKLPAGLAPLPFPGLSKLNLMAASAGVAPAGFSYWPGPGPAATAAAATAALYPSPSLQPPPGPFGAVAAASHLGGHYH
# How it was run: as §1
# ETV5 = ETV5 (Homo sapiens, UniProt P41161 1-510); conditions: protein: recombinant; tags: N-terminal GST; dsDNA, one strand shown
# How it was run: as §1
# HSF1 = HSF1 (Homo sapiens, UniProt Q00613 1-529); conditions: protein: recombinant; tags: N-terminal GST; chain copies: 3; dsDNA, one strand shown
# How it was run: as §1
# SPIC = target: T8, SPIC (Homo sapiens, UniProt Q8N5J4 1-248); conditions: protein: recombinant; tags: N-terminal GST; dsDNA, one strand shown
# T8 sequence: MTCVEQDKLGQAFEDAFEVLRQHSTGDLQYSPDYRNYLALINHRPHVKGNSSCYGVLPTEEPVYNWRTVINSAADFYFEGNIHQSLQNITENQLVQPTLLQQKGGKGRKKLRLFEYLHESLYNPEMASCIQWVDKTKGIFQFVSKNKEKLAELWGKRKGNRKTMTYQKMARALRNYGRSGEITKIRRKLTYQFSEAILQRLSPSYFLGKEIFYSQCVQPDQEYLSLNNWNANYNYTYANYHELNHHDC
# How it was run: as §1
# ELF4 = ELF4 (Homo sapiens, UniProt Q99607 1-663); conditions: protein: recombinant; tags: N-terminal GST; dsDNA, one strand shown
# How it was run: as §1
# ELK4 = target: T9, ELK4 (Homo sapiens, UniProt P28324-2 1-405); conditions: protein: recombinant; tags: N-terminal GST; dsDNA, one strand shown
# T9 sequence: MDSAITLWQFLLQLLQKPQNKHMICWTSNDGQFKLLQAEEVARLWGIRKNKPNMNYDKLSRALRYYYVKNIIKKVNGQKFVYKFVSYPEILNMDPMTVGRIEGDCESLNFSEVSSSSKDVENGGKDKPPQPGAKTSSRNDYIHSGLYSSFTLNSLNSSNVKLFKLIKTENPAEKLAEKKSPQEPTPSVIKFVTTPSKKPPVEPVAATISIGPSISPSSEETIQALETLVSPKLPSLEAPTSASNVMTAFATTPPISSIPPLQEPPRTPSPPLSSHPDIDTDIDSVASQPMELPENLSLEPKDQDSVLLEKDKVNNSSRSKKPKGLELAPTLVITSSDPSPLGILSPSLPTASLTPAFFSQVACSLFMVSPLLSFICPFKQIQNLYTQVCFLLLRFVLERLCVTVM
# How it was run: as §1
# ETV2 = target: T10, ETV2 (Homo sapiens, UniProt O00321 1-342); conditions: protein: recombinant; tags: N-terminal GST; dsDNA, one strand shown
# T10 sequence: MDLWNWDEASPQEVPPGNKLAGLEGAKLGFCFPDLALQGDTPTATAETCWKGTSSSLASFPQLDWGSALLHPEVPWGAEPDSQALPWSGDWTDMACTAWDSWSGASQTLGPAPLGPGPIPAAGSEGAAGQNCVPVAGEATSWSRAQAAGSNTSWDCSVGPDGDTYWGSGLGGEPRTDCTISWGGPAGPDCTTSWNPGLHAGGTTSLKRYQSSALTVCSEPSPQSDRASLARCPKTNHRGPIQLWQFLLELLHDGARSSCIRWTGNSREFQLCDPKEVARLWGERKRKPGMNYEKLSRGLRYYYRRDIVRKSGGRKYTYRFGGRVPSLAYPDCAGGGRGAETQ
# How it was run: as §1
# ELF3 = target: T11, ELF3 (Homo sapiens, UniProt P78545 1-371); conditions: protein: recombinant; tags: N-terminal GST; dsDNA, one strand shown
# T11 sequence: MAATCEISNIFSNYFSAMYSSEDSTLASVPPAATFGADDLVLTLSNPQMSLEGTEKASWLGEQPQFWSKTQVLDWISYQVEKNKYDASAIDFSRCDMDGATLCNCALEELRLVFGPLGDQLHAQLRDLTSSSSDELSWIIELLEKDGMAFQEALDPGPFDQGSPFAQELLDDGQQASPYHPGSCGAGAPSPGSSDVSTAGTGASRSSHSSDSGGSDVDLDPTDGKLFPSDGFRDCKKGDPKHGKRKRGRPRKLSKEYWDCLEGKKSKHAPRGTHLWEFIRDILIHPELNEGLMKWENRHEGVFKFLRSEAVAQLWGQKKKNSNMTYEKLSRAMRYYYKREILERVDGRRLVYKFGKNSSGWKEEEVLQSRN
# How it was run: as §1
# ETV1 = ETV1 (Homo sapiens, UniProt P50549 1-477); conditions: protein: recombinant; tags: N-terminal GST; dsDNA, one strand shown
# How it was run: as §1
# ELF4, sequence (Q99607 whole entry): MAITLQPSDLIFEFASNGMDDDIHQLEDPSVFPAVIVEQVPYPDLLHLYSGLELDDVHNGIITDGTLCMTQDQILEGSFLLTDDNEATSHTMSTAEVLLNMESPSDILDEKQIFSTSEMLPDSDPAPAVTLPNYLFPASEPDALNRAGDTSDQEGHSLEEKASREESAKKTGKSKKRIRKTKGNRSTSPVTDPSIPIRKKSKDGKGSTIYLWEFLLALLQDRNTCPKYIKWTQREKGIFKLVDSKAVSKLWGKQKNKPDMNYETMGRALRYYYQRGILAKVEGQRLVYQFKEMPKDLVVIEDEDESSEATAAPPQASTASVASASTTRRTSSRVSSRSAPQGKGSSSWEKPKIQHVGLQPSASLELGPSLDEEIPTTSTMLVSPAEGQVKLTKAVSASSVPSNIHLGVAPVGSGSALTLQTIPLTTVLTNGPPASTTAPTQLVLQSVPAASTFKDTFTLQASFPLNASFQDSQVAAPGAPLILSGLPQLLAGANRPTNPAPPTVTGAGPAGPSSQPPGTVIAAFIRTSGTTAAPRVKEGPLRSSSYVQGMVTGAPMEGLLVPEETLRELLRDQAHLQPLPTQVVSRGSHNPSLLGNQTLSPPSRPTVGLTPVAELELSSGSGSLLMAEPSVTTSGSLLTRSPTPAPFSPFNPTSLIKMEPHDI
# ETV1, sequence (P50549 whole entry): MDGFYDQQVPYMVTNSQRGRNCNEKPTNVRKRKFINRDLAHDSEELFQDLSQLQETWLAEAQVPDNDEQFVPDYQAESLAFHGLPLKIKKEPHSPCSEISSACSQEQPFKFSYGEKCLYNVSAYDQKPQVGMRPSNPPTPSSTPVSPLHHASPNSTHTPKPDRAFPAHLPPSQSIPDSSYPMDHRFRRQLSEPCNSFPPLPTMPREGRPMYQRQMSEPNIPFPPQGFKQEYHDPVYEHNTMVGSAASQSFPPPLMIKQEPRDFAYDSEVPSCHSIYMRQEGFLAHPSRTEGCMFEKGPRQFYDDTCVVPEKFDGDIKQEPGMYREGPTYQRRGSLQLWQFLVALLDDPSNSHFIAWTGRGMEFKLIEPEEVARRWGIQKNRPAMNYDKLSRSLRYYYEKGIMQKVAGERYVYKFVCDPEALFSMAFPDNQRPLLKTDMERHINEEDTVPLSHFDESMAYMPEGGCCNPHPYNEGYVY
# ETV5, sequence (P41161 whole entry): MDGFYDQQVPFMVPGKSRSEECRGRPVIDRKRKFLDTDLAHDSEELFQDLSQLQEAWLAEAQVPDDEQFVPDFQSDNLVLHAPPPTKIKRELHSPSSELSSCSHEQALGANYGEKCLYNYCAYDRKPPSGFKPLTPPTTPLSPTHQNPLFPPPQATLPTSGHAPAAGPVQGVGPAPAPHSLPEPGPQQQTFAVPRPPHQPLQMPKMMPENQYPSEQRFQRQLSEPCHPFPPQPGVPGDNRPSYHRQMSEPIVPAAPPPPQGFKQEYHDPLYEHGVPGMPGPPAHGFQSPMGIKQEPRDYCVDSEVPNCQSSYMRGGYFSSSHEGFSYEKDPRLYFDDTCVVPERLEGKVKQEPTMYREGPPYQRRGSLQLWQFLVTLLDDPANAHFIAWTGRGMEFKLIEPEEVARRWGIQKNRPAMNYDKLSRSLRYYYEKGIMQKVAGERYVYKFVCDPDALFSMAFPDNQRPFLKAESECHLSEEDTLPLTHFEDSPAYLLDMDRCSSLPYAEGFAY
# HSF1, sequence (Q00613 whole entry): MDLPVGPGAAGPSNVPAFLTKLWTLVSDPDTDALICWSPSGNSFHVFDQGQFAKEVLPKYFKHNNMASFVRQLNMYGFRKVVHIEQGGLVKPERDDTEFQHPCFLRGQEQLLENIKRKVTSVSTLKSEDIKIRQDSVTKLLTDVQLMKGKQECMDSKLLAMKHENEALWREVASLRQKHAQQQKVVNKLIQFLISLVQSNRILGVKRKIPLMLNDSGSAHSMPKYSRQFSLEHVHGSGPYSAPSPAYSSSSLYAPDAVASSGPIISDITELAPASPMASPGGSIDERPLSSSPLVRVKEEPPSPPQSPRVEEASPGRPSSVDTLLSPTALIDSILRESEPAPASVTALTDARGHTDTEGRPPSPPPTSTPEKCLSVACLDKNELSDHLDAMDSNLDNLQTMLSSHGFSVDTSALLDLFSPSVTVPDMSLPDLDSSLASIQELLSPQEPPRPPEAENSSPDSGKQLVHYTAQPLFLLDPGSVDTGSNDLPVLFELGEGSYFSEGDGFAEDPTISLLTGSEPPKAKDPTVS
# SPIB, sequence (Q01892 whole entry): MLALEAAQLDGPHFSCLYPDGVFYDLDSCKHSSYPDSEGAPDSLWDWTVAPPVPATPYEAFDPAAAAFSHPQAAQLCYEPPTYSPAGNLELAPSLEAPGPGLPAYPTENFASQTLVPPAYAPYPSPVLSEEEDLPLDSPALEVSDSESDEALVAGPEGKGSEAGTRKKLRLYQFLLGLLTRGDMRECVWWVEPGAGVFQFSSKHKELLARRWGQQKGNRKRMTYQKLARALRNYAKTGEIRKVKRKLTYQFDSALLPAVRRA
# ELF1, sequence (P32519 whole entry): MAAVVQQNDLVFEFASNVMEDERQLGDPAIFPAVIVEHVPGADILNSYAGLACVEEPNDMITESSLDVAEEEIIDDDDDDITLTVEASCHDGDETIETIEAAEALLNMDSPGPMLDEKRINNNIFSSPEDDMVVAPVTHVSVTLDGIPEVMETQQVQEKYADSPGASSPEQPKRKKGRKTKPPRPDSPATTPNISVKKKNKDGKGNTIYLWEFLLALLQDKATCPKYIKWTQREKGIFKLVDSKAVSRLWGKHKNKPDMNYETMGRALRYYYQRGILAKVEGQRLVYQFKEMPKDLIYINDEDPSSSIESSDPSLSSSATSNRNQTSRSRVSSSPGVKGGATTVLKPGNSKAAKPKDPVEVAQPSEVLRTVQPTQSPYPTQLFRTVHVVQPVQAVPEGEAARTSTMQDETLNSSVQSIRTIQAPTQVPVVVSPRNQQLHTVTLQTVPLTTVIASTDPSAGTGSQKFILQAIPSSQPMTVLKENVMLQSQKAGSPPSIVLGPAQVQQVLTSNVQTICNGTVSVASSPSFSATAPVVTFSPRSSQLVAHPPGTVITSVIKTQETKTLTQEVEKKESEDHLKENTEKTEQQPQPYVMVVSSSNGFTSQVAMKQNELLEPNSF
sequence,measurement,setting,value
TGTACA,binding signal,FLI1,"1.22 fold enrichment (6-mer frequency, TF over GST control)"
same,binding signal,ELK1,"1.26 fold enrichment (6-mer frequency, TF over GST control)"
same,binding signal,GABPA,"1.1 fold enrichment (6-mer frequency, TF over GST control)"
same,binding signal,ERG,"1.24 fold enrichment (6-mer frequency, TF over GST control)"
same,binding signal,ELF1,"1.23 fold enrichment (6-mer frequency, TF over GST control)"
same,binding signal,EHF,"1.26 fold enrichment (6-mer frequency, TF over GST control)"
same,binding signal,SPI1,"1.28 fold enrichment (6-mer frequency, TF over GST control)"
same,binding signal,SPIB,"1.35 fold enrichment (6-mer frequency, TF over GST control)"
same,binding signal,ELK3,"1.11 fold enrichment (6-mer frequency, TF over GST control)"
same,binding signal,FEV,"1.24 fold enrichment (6-mer frequency, TF over GST control)"
same,binding signal,ETV5,"1.17 fold enrichment (6-mer frequency, TF over GST control)"
same,binding signal,HSF1,"1.01 fold enrichment (6-mer frequency, TF over GST control)"
same,binding signal,SPIC,"1.45 fold enrichment (6-mer frequency, TF over GST control)"
same,binding signal,ELF4,"1.36 fold enrichment (6-mer frequency, TF over GST control)"
same,binding signal,ELK4,"1.17 fold enrichment (6-mer frequency, TF over GST control)"
same,binding signal,ETV2,"1.19 fold enrichment (6-mer frequency, TF over GST control)"
same,binding signal,ELF3,"1.01 fold enrichment (6-mer frequency, TF over GST control)"
same,binding signal,ETV1,"1.15 fold enrichment (6-mer frequency, TF over GST control)"
